From PubChem BioAssay AID588519 (ICCB-Longwood Screening Facility, Harvard Medical School, 2011)
Hit rate of the full screen: of about 150,000 compounds, about 1,000 (0.67%) were called active. Cut-off read from the data, not from the text of the source: active = % elongation below about 90%; inactive = the rest, inconclusive results apart. What follows is part of a selection rich in actives, with near analogues and random picks from the rest.

Target: Genome polyprotein (Poliovirus type 1 (strain Mahoney)) (UniProt P03300)
Experiment: inhibitors of poliovirus polymerase RNA elongation – biochemical, fluorescence polarization, total intensity, primary screen (AID 588519); for z-score: compound at 16.7 µg/mL
Details: stronger effect = lower value; for % elongation: compound at 16.7 µg/mL; for z-score: measured here: FP z-score
[1] = measured here: total intensity read-out

Sequence of Genome polyprotein (Poliovirus type 1 (strain Mahoney)) (P03300 1749-2209 limits assumed): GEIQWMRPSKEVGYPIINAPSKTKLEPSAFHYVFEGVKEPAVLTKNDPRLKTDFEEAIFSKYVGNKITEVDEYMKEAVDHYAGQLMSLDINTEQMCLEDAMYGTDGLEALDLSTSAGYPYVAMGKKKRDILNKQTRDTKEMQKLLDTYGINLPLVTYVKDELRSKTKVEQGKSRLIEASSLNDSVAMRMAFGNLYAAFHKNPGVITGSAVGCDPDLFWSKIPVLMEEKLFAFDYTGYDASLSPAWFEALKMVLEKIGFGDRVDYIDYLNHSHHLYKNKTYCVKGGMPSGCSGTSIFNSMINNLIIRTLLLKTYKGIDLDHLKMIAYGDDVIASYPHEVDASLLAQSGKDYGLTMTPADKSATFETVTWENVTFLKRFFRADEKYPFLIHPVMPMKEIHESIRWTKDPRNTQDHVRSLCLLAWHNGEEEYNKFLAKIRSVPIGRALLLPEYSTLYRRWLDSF

Structure (SMILES) | % elongation | z-score | % elongation [1] [%]
Cc1noc(C)c1CSc1nnc(-c2ccccc2Br)n1Cc1ccccc1 | 96% (inactive) | -0.6 | 102
O=C(CSc1nnc(-c2c[nH]c3ccccc23)o1)NCC1CN(Cc2ccccc2)CCO1 (configuration not stated) | 105% (inactive) | 0.1 | 109
Nc1nnc(-c2ccc(Cn3c(-c4cncs4)nc4ccccc43)cc2)s1 | 63% (active) | -5.6 | 75
CS(=O)(=O)c1nc2ccccc2[nH]1 | 104% (inactive) | 0.4 | 107
CCCN(Cc1nc2cc(Cl)ccc2c(=O)[nH]1)C(=S)NC | 99% (inactive) | -0.3 | 99
O=C(/C=C/c1c(Cl)nc2sccn12)NCc1ccc2c(c1)OCO2 | 97% (inactive) | -0.6 | 102
CCOC(=O)C1(C(=O)OCC)CCN(S(=O)(=O)c2ccc(C)cc2)c2ccccc2C1=O | 107% (inactive) | 0.2 | 102
O=C(COC(=O)c1cccs1)NCc1cccs1 | 100% (inactive) | -0.1 | 101
O=C(Nc1cccc(Cl)c1)N1CCC(n2nnc3cc(F)ccc32)CC1 | 102% (inactive) | 0.2 | 100
COc1ccc(OC)c(C(=O)c2ccc(C(=O)O)cc2)c1 | 102% (inactive) | 0.4 | 100
CN1/C(=C/C(=S)C(C)(C)C)Sc2ccccc21 | 84% (active) | -1.7 | 83
CCCC(Nc1cc(Cl)cc(Cl)c1)n1nnc2ccccc21 (configuration not stated) | 104% (inactive) | 0.1 | 110
CCOc1ccc(NC(=O)c2c(NCc3cccc(OC)c3OC)sc3c2CCC3)cc1 | 108% (inactive) | 0.4 | 114
CC(C)(C)CNC(=S)NN | 98% (inactive) | -0.9 | 101
O=C(CN1CCN(S(=O)(=O)c2ccc3[nH]c(=O)[nH]c3c2)CC1)N1CCCCCC1 | 86% (active) | -1.1 | 93
Cc1ccc(-c2nc(S(=O)(=O)c3ccc(C)cc3)c(N3CCCCCC3)o2)cc1 | 100% (inactive) | -1.6 | 104
CN(C)/N=C/C=C1\CCC/C(=C\C=N\N(C)C)C1=O | 165% (inactive) | 6.6 | 154
CCOC(=O)C1=C(C)NC(=O)NC1c1c(Cl)nc2c(C)cccn2c1=O (configuration not stated) | 104% (inactive) | 0 | 109
COc1ccc(-c2noc(CC(=O)N(C)c3ccccc3)n2)cc1 | 106% (inactive) | 0.7 | 100
CC1(C)CC(=O)C=C(Nc2sc3c(c2C#N)CCCC3)C1 | 98% (inactive) | -1 | 97
O=C(O)CN1C(=O)/C(=C2/OC(=O)c3ccccc32)SC1=S | 101% (inactive) | -0.1 | 99
COc1cc(/C=N/NS(=O)(=O)c2cc(C)ccc2C)cc(OC)c1O | 104% (inactive) | 0.3 | 124
Nn1c(SCC(=O)Nc2ccc(S(=O)(=O)N3CCCC3)cc2)nnc1-c1ccccc1 | 76% (active) | -5.5 | 80
COc1ccc2c(c1)Cc1sc(NC(=O)c3ccccc3Br)nc1-2 | 59% (active) | -7.3 | 63
O=C(CN1C(=O)c2ccccc2C1=O)NN1C(=O)CSC1=S | 97% (inactive) | -0.8 | 106
O=C1Nc2ccccc2N(c2ccccc2)N1 | 101% (inactive) | 0.4 | 105
COc1ccc(NC(=S)N2CCCCC2)cc1 | 100% (inactive) | -0.3 | 108

Structure (SMILES) | % elongation | z-score | % elongation [1] [%]
CCN(CC)S(=O)(=O)c1cc(C(=O)N2CCN(Cc3ccc4c(c3)OCO4)CC2)ccc1Cl | 109% (inactive) | 0.8 | 109
O=C(CCC(=O)c1ccccc1)c1ccccc1 | 100% (inactive) | 0.1 | 102
Clc1nc(Nc2ccccc2)sc1/C=N/N1CCOCC1 | 149% (inactive) | 5.6 | 195
CCOC(=O)c1c(NC(=O)c2cc(-n3cnnc3)ccc2Cl)sc2c1CCCC2 | 99% (inactive) | -0.5 | 100
CCOC(=O)C1=C(C)NC(=O)NC1c1ccccc1 (configuration not stated) | 101% (inactive) | -0.1 | 102
COc1ccc(Cc2nnc(SCC(=O)Nc3ccc(S(=O)(=O)N4CCCCCC4)cc3)o2)cc1 | 104% (inactive) | 0.4 | 102
Cc1ccc(NC(=O)CC(=O)Nc2ccc(C)cc2)cc1 | 106% (inactive) | 0.3 | 102
CCn1c2ccccc2c2cc(P(=S)(OC)OC)ccc21 | 81% (active) | -2.3 | 86
NC(=O)c1cccc(N2C(=O)c3ccccc3C2=O)c1 | 105% (inactive) | 0.2 | 102
COc1cc(C=Nc2c(C)n(C)n(-c3ccccc3)c2=O)ccc1OC(=O)c1ccco1 | 104% (inactive) | 0.5 | 102
N#Cc1ccc(COC(=O)Cc2noc3ccccc23)cc1 | 109% (inactive) | 0.7 | 104
COc1ccccc1Cn1cccc1C1=NC(C(C)C)CO1 (configuration not stated) | 101% (inactive) | 0.2 | 103
C=CCN1CCN(C(c2ccc(C)cc2)c2nnnn2C2CCCC2)CC1 (configuration not stated) | 103% (inactive) | 0.4 | 102
COC(CNC(=O)c1ccc2c(c1)N(Cc1cc(C)ccc1C)C(=O)c1ccccc1S2=O)OC (configuration not stated) | 99% (inactive) | -1.1 | 103
Cc1cccc(OCCCC(=O)Nc2sc3c(c2C(N)=O)CCC(C)C3)c1 (configuration not stated) | 101% (inactive) | -0.6 | 102
Cc1cc(SCc2ccccc2)nc2ccccc12 | 103% (inactive) | 0.4 | 102
CC(C)n1c(-c2ccncc2)n[nH]c1=S | 102% (inactive) | 0.7 | 103
O=c1c(Cl)c(Cl)cnn1-c1nc2ccccc2[nH]1 | 48% (active) | -5.8 | 58
CCN(C(=O)c1sc2nc3n(c(=O)c2c1C)CCCC3)c1ccccc1 | 100% (inactive) | -1.2 | 100
O=C(O)CSc1ccc(S(=O)(=O)N2CCCC2)cn1 | 105% (inactive) | 0.2 | 99
Cc1nc(N(CC(=O)OC2CC(C)CCC2C(C)C)S(=O)(=O)c2ccc(N)cc2)c(C)n1N (configuration not stated) | 102% (inactive) | 0.1 | 92
CC[n+]1c(C)n(-c2ccccc2)c2ccc(N)cc21 | 102% (inactive) | 0.2 | 106
CC(=O)Nc1ccc(NC(=O)C(C)OC(=O)Cc2c[nH]c3ccccc23)cc1 (configuration not stated) | 105% (inactive) | 0 | 108
O=C1CCC(=O)N1C(c1ccccc1)c1ccccc1 | 104% (inactive) | 0.6 | 103
CN1CCc2c(c(S)[nH]c(=S)c2C#N)C1 | -17% (active) | -18.2 | 48
CCOc1ccc(OCC(=O)OC(C)C(=O)Nc2ncc(Cl)cc2Cl)cc1 (configuration not stated) | 106% (inactive) | 0.3 | 97
C=CCSc1nnc(NC(=O)CSc2nc(C)cc(=O)[nH]2)s1 | 88% (active) | -4 | 65
